Screens as filed in PubChem.
Mtb bLac sens = beta-lactam sensitization of Mtb H37Rv. M. tuberculosis H37Rv growth with meropenem, percent inhibition. inhibition, % at 25 µM. 0.27% of 330,000 active. AID 434955; call rule not given here;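 also: growth measured after seven days incubation then overnight dye step; 0% = bacteria only wells and 100% = bacteria with antibiotic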
FBA Mtb inh = inhibits M. tuberculosis FBA enzyme; P9WQA3; 2.3% of 360,000 active; purified M. tuberculosis FBA, fluorescence read-out; inhibition, % at 1 µM; AID 588726; in the data active = inhibition above about 27%;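 also: 0% = vehicle and 100% = reference inhibitor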
Rv3671c protease = Rv3671c (M. tuberculosis) protease inhibition; P9WHR9; inhibition, % at 5.96 µM; 0.048% of 320,000 active; AID 2606; in the data active = inhibition above about 38%;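 also: extracellular domain of Rv3671c used as enzyme; 0% = enzyme with DMSO and 100% = no enzyme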
Mtb UGM inh = blocks M. tuberculosis UGM enzyme | purified UGM, fluorescence polarization probe displacement | 0.06% of 320,000 active | inhibition, % at 10 µM | AID 504406 | P9WIQ1; in the data active = inhibition above about 10%, passing the limit was not always enough; inconclusive = no clear call, values can overlap the other calls
RecA intein inh = blocks M. tuberculosis RecA intein splicing | cell-free RecA intein splicing, fluorescence | inhibition, % (test concentration not listed) | 0.75% of 290,000 active; in the data active = inhibition above about 30%; inconclusive = no clear call, values can overlap the other calls;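 also: 0% = vehicle wells and 100% = reference inhibitor control wells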
Target sequence (P9WHJ3 whole entry, looked up): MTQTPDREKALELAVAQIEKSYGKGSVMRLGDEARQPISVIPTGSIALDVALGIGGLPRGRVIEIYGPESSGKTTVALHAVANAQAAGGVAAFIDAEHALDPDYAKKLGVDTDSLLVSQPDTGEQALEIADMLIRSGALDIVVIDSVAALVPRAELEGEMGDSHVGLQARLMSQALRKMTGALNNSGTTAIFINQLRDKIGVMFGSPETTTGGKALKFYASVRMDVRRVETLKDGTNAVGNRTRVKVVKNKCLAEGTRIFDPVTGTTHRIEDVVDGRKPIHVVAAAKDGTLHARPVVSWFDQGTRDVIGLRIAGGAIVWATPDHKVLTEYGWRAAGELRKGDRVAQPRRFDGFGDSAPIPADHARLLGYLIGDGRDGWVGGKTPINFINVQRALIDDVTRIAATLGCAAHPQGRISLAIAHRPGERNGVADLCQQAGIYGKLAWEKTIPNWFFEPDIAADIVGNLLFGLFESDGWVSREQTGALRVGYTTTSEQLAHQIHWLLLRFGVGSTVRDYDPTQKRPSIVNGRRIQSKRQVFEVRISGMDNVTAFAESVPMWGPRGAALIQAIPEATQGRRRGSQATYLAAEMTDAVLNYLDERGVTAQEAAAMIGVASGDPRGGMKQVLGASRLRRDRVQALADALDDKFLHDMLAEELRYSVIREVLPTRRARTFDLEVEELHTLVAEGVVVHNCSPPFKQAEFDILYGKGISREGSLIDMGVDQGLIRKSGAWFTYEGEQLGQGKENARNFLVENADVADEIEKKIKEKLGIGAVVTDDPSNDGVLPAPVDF
GDH-TPI inh = inhibits GDH-TPI coupling enzymes, artifact for Mtb FBA screen; inhibition, % at 4.8 µM; AID 588335; GDH-TPI coupled enzyme counterscreen, NADH absorbance; 1.2% of 360,000 active; in the data active = inhibition above about 30%;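 also: 0% = DMSO wells and 100% = wells lacking the enzyme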
Active calls of the source: *; ? = inconclusive; . = no result given; + = active, no number. An excerpt weighted towards active compounds, which were near 4% of everything screened.

SMILES	Mtb bLac sens	FBA Mtb inh	Rv3671c protease	Mtb UGM inh	RecA intein inh	GDH-TPI inh
CN1CCc2c1nc1ccccc1c2N=C1CCCN1Cc1ccccc1	-3.2	11.6	-0.5	-1.6	.	10.4
Cc1ccccc1-n1c(O)c(/C=N/NC(=O)c2ccccc2O)c(=O)[nH]c1=S	59.1	4.8	-2.8	-2.0	9.3	31.1*
COc1ccc(Nc2nc3cc(C)ccc3cc2C#N)cc1	7.3	-0.7	3.6	2.1	-4.5	-1.4
COCCn1c(N)c(S(=O)(=O)c2cccs2)c2nc3ccccc3nc21	2.5	+	-137.6	3.0	0.6	25.5
CCc1c(C)c2cc(Cl)c(O)c(CN3CCCC3)c2oc1=O	14.2	+	.	-1.1	-96.9	7.8
Cc1cc(Nc2ccccc2Cl)c2ccccc2n1	-9.8	0.5	10.4	-0.4	-0.6	36.5*
O=C(NCc1ccco1)c1cnc2sccn2c1=O	-4.4	0.9	4.3	1.7	-3.1	32.9*
O=C1C[C@@H](c2ccc(O[C@@H]3O[C@H](CO)[C@@H](O)[C@H](O)[C@H]3O)cc2)Oc2cc(O)ccc21	4.2	0.5	3.7	-1.6	-3.0	34.5*
O=C(c1cn(-c2ccccc2)nc1-c1cccnc1)N1CCN(S(=O)(=O)c2ccc(Cl)cc2)CC1	.	1.5	.	.	.	-2.1
O=C(Nc1nc2cc3c(cc2s1)OCCO3)c1ccncc1	-4.7	-1.5	-3.8	0.8	-1.7	19.2
Cc1nn(-c2ccccc2)c2c1cc1c(=O)n(C)c(=O)nc-1n2-c1ccccc1F	-6.3	163.9*	7.9	-3.4	-22.2	0.8
O=C(NNC(=O)c1ccccc1O)c1cccc(Br)c1	10.7	-3.4	6.9	4.0	5.8	30.8*
O=C(Cn1c2c(c(-c3ccccc3Cl)cc1=O)CCC2)NCCCN1CCOCC1	-6.3	14.9	-1.6	-0.4	-2.8	30.9*
CC(C)C1C(=O)N(Cc2cn(CCC3OCCCO3)nn2)CCS(=O)(=O)N1Cc1ccc(-c2ccc(Cl)nc2)cc1 (stereo unspecified)	.	5.2	.	.	.	14.7
CC(C)(C)OC(=O)C[C@@H]1C/C=C\C[C@H](CC(=O)N(CCO)Cc2ccccc2)C(=O)NC[C@H](c2ccccc2)OC1=O	-4.2	1.0	1.1	-0.3	.	1.8
Cc1ccccc1N(CC(=O)N/N=C/c1ccccc1Cl)C(=O)c1ccccc1	0.9	-0.3	-14.8	0.0	-0.2	11.7
CC(=O)Nc1cnc(-c2cc(C)c(O)c(C)c2)cn1	.	0.4	.	.	.	32.3*
CC12CCC(C(=O)OC3CCCCC3)(OC1=O)C2(C)C (stereo unspecified)	5.2	2.6	0.4	2.2	2.6	0.5
CCOP(=O)(OCC)c1nc(Cc2ccccc2)oc1NCc1ccccc1	3.1	-0.2	8.6	-1.3	-0.1	5.7
Cc1nnc(NC(=O)c2cc3ccccc3o2)s1	10.7	-2.0	1.2	0.0	-1.0	11.3
COc1ccc(CCNC(=O)CSc2nc(=O)n3cc(C)ccc3n2)cc1OC	-7.8	-0.8	5.2	0.1	-0.3	14.2
Cc1ccc(S(=O)(=O)Nc2cccc(C(=O)NCCN3CCOCC3)c2)cc1F	0.5	7.2	0.0	-1.5	.	8.6
CCC(=O)OCCNc1cc(Sc2nc3ccccc3[nH]2)c2nonc2c1[N+](=O)[O-]	99.6	-4.6	-14.0	4.5	.	15.8
CCOC(=O)c1nnc(-c2cccs2)nc1NC(C)C	13.9	-5.0	9.2	2.1	0.0	31.1*
O=C(NCCO)c1cc2ccccc2cc1O	-1.7	2.5	-3.7	1.6	-17.6	0.4
SMILES	Mtb bLac sens	FBA Mtb inh	Rv3671c protease	Mtb UGM inh	RecA intein inh	GDH-TPI inh
Cc1cc(C(=O)N2CCC2(C)C(=O)O)c(C)o1 (stereo unspecified)	.	6.0	.	.	.	-2.7
Cc1cc2nc(C(C)(C)C)c(Cc3ccccc3)n2c(C)c1Br	.	4.4	.	.	.	.
CCOc1ccc(NC(=O)NCC2CCN(c3ccc(OC)cc3)C2)cc1 (stereo unspecified)	-3.9	4.8	-7.2	1.4	-1.9	33.3*
COc1cc(-c2nc3ccccc3s2)ccc1O	1.1	150.1*	1.4	2.0	-3.7	19.4
COc1cc2c(cc1OC)n(CC(=O)NC1CCCCCC1)n1c(C)cc(=O)nc21	0.2	113.4*	-9.0	2.6	0.2	12.0
CC1Nc2ncnc(N3CCc4ccccc4C3)c2N(Cc2ccc(Br)cc2)C1=O (stereo unspecified)	3.0	0.0	-18.2	-3.9	35.0*	4.3
CCc1ccc(Nc2ncc3c(n2)CC(C)CC3=O)cc1 (stereo unspecified)	-5.5	-0.7	6.3	0.7	-1.9	1.2
CC(C)(C)CN1CCC(n2nccc2NC(=O)c2ccccc2Cl)CC1	?	-1.7	0.8	2.3	0.4	-0.7
CN(C)/C=C/c1onc(-c2ccccc2Cl)c1C#N	6.0	-2.5	-8.8	0.7	4.0	43.4*
O=C(NC1CC1)c1cc2c(s1)-c1ccccc1OC2	1.3	+	-2.9	1.0	-19.7	23.2
